According to PubChem BioAssay (NCI):
The panel holds about 83,000 compounds, 20% with a hit somewhere; the sample as a whole holds those more often.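 Growth was measured after 48 h exposure to one concentration of compound in 96-well plates. Values under 10 count as active.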 Values without a mark were called inactive. Active and inactive are the calls of the source.

Tests used:
Experiment in all cases: NCI-60 one-dose screen, 48 h (100 = growth as untreated, 0 = no growth, -100 = all killed)
Details in all cases: 10 µM unless noted
NCI-H23 lung = system: NCI-H23 lung
NCI-H226 lung = system: NCI-H226 lung
NCI-H322M lung = system: NCI-H322M lung
HOP-62 NSCLC = system: HOP-62 NSCLC
NCI-H460 lung = system: NCI-H460 lung
HOP-92 NSCLC = system: HOP-92 NSCLC
NCI-H522 lung = system: NCI-H522 lung
A549/ATCC NSCLC = system: A549/ATCC NSCLC
786-0 renal = system: 786-0 renal
COLO 205 colon = system: COLO 205 colon

| SMILES | growth (NCI-H23 lung) | growth (NCI-H226 lung) | growth (NCI-H322M lung) | growth (HOP-62 NSCLC) | growth (NCI-H460 lung) | growth (HOP-92 NSCLC) | growth (NCI-H522 lung) | growth (A549/ATCC NSCLC) | growth (786-0 renal) | growth (COLO 205 colon) |
| --- | --- | --- | --- | --- | --- | --- | --- | --- | --- | --- |
| O=C1COCCN1c1ccc(Nc2nc(Cl)nc(N3CCOCC3)n2)cc1 | 96.5% | 87.5% | 93.3% | 97.9% | 108% | 85.8% | 68.2% | 95.8% | 104% | 102% |
| Cn1cc(-c2nnc(-c3ccccc3)s2)c2cc(Br)cnc21 | 85% | 64% | 88.2% | 74.3% | 95.4% | 42.3% | 89.5% | 83.1% | 99.6% | 104% |
| COc1cc(C)cc2oc3oc(=N)c(C(=O)c4ccccc4)cc3c(=O)c12 | 108% | 103% | 98% | 106% | 105% | 94.9% | 96.8% | 109% | 106% | 124% |
| CCOC(=O)c1nn(C2CCCCO2)c2ccc(NS(=O)(=O)c3ccc(C)cc3)cc12 (stereo not given) | 100% | 102% | 104% | 101% | 99.4% | 96.4% | 98% | 95.1% | 94.4% | 121% |
| CC1(C)CC[C@]2(C(=O)OC(=O)[C@]34CCC(C)(C)C[C@@H]3C3=CC[C@@H]5[C@@]6(C)CCC(=O)C(C)(C)[C@@H]6CC[C@@]5(C)[C@]3(C)CC4)CC[C@]3(C)C(=CC[C@@H]4[C@@]5(C)CCC(=O)C(C)(C)[C@@H]5CC[C@]43C)[C@H]2C1 | 58.9% [100 µM] | 68.1% [100 µM] | 86.9% [100 µM] | 74.7% [100 µM] | 58.3% [100 µM] | 45.6% [100 µM] | 56.2% [100 µM] | 76.5% [100 µM] | 64.1% [100 µM] | 88.6% [100 µM] |
| O=[N+]([O-])c1cc([N+](=O)[O-])c(NN=C(c2ccc(O)cc2)c2ccc(O)cc2)cc1Cl | -72.9% (active) | -28% (active) | 9.47% (active) | -91.2% (active) | -6.95% (active) | -69.6% (active) | -55.1% (active) | -71.2% (active) | -89% (active) | 25.6% |
| Nc1cc(Cl)cc2cccnc12 | 88.6% | 81.4% | 116% | 95.5% | 112% | 102% | 96.7% | 111% | 109% | 124% |
| Cc1cc(C)c(-c2cc(O)c(-c3c(C)cc(C)cc3C)cc2O)c(C)c1 | 34.9% | 64.4% | 68.6% | 47.2% | 16.9% | 94.3% | -12.7% (active) | 47.6% | 30.4% | -12.8% (active) |
| COc1ccc(-c2cc(-c3ccccc3)nc(SCCCCCC(=O)NO)n2)cc1 | 61.7% | 80.3% | 74.3% | 51.5% | 51.9% | 40.5% | 10.1% | 59.3% | 88% | 38.1% |
| O=C1CC(c2ccccc2)Cc2nc3ccc(Cl)cc3cc21 (stereo not given) | 36.4% | 20.8% | 39.8% | 35.9% | 3.33% (active) | 39.3% | 3.02% (active) | 23.3% | 37.6% | -31.7% (active) |
| COc1ccc2nc3c(cc2c1)C(=O)CC(C(F)(F)F)C3 (stereo not given) | 50.5% | 39.8% | 37.4% | 47.7% | 10.5% | 66.2% | 31.1% | 39.3% | 53.7% | 9.86% (active) |
| COc1ncnc2c(-c3ccccc3)cn(COCc3ccccc3)c12 | 45.8% | 66.5% | 86.6% | 75.6% | 34.1% | -0.37% (active) | 36.2% | 51.1% | 60.7% | 78.3% |
